Reference: PubChem BioAssay (Tox21)
Results filed as inconclusive are left out. Activity calls are given as the source filed them. Unless noted, calls come from the whole dose curve; as a rule, active = well fitted curve in the direction sought with a large enough effect in the repeat runs; inconclusive = weak or mixed curves; inactive = no such curve, though single readings can be large; an effect the other way counts as inactive or inconclusive.

Legend:
[1] = qHTS assay to identify aromatase inhibitors - cell viability counter screen (AID 743084);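 note: cells stimulated with testosterone during compound exposure; nearly all actives have a fitted effect of over 55% in size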
[2] = molecular target: Aryl hydrocarbon receptor (Homo sapiens) (UniProt P35869); test: qHTS assay to identify small molecule that activate the aryl hydrocarbon receptor (AhR) signaling pathway (AID 743085);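 note: HG2L7.5c1 human HepG2 liver cells with stably integrated DRE-driven firefly reporter; series mostly up to about 70 µM; nearly all actives have a fitted effect of over 15% in size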
Sequence of Aryl hydrocarbon receptor (Homo sapiens) (P35869 whole entry, looked up): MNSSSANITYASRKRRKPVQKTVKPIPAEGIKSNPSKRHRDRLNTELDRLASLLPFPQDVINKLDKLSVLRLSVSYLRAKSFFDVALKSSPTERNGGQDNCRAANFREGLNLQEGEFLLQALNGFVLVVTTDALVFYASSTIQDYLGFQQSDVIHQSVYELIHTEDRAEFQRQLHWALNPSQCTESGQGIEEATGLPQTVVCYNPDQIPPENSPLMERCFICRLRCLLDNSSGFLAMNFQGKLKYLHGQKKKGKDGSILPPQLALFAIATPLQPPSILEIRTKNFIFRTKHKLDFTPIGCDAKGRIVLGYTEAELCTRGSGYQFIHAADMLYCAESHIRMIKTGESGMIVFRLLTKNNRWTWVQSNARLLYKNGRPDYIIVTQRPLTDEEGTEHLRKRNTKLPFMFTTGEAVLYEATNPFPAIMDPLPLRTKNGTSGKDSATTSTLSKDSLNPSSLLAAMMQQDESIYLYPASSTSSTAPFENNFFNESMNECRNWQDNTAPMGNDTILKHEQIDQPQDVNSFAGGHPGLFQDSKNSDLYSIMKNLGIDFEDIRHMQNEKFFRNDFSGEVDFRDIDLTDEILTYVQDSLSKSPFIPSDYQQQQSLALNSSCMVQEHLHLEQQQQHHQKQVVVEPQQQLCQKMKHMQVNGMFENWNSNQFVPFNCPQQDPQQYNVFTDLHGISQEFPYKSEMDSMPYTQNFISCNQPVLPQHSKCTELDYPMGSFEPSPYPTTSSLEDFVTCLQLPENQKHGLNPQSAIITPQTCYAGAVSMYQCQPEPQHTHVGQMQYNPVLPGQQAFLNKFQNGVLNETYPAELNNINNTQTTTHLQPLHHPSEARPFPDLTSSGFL
Outline: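 Steps: seed HepG2-AhR-luc cells; allow 5 h at 37C; pin-transfer test compound or vehicle; incubate 24 h at 37C; add viability dye (30 min, 37C) and read fluorescence; add luciferase substrate (30 min, RT) and read luminescence.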

[3] = qHTS assay to identify small molecule that activate the aryl hydrocarbon receptor (AhR) signaling pathway - cell viability counter screen (AID 743086);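 note: HepG2 liver cells carrying the AhR DRE luciferase reporter; series mostly up to about 70 µM; nearly all actives have a fitted effect of over 45% in size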
Outline: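 Cytotoxicity counter screen: CellTiter-Fluor signal (30 min, 37 C) in 4000 HepG2 cells/well carrying the DRE-luciferase reporter, following 24 h compound exposure at 37 C.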

[4] = molecular target: Peroxisome proliferator-activated receptor gamma (Homo sapiens) (UniProt P37231); test: qHTS assay to identify small molecule agonists of the peroxisome proliferator-activated receptor gamma (PPARg) signaling pathway (AID 743094; active = well fitted activation curve with a large enough effect in the signal ratio in the repeat runs, not every such curve was filed as active; the % refers to the signal ratio)
Sequence of Peroxisome proliferator-activated receptor gamma (Homo sapiens) (P37231 whole entry, looked up): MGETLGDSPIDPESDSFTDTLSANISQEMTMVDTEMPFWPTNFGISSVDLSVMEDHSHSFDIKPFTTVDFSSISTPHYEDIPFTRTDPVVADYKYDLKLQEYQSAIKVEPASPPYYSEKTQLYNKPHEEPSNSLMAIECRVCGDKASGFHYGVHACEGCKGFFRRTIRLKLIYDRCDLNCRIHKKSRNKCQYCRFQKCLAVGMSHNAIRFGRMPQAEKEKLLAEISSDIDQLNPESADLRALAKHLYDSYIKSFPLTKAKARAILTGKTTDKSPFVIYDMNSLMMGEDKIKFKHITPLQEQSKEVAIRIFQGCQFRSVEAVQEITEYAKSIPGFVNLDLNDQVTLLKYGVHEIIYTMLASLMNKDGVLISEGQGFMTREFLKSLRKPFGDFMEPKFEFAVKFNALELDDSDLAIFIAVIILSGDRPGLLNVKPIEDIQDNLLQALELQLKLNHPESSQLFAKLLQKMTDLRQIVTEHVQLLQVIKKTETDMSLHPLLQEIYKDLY
Outline: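 Beta-lactamase FRET fluorescence was the read-out after a 1 h room-temperature substrate step, following 17 h compound treatment at 37C of HEK293H cells expressing a UAS-driven bla reporter responsive to PPARg.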

[5] = qHTS assay to identify small molecule antagonists of the peroxisome proliferator-activated receptor gamma (PPARg) signaling pathway - cell viability counter screen (AID 743194); conditions: Potency: co-treated with 50 nM rosiglitazone; note: nearly all actives have a fitted effect of over 55% in size
Outline: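 Viability was measured as CellTiter-Glo luminescence in GeneBLAzer PPARg UAS-bla HEK293H cells. These cells had been exposed 17 h at 37 C to compounds together with rosiglitazone at 50 nM final, with the beta-lactamase readout taken in the same wells.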

[6] = qHTS assay for small molecule agonists of the antioxidant response element (ARE) signaling pathway - cell viability counter screen (AID 743203; calls by dose curve; note: nearly all actives have a fitted effect of over 55% in size)
Outline: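 HepG2 cells carrying ARE-driven beta-lactamase; 2,000 cells/well; 5 hrs plating; compound pinned from DMSO; 16 hrs 37C/5% CO2; CellTiter-Glo added; 30 min RT; luminescence.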

[7] = qHTS assay for small molecule activators of the heat shock response signaling pathway (AID 743210; active = well fitted activation curve with a large enough effect in the signal ratio in the repeat runs, with a control signal flat, not every such curve was filed as active; the % refers to the signal ratio;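 note: HeLa cells with beta-lactamase reporter driven by heat shock elements; series mostly up to about 63 µM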)
Outline: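 HeLa HSE-bla cells, overnight plating; cpd in DMSO 5 h, 37 C; LiveBLAzer B/G FRET substrate 2.5 h RT; fluorescence intensity read.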

[8] = qHTS assay for small molecule agonists of the antioxidant response element (ARE) signaling pathway (AID 743202; active = well fitted activation curve with a large enough effect in the signal ratio in the repeat runs, not every such curve was filed as active; the % refers to the signal ratio)
Outline: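 Quantitative high-throughput format in HepG2 cells bearing an integrated ARE-beta-lactamase reporter. Compound exposure lasted 16 h at 37 C, and fluorescence was read 2 h after adding LiveBLAzer B/G substrate at room temperature.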

[9] = qHTS assay for small molecule activators of the heat shock response signaling pathway - cell viability counter screen (AID 743209); note: nearly all actives have a fitted effect of over 50% in size
Outline: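 Luminescence from CellTiter-Glo, added after the beta-lactamase FRET read, gave the viability signal. Cells were HSE-bla HeLa treated with DMSO-dissolved compounds for 5 h at 37 C following overnight plating.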

[10] = molecular target: Peroxisome proliferator-activated receptor gamma (Homo sapiens) (UniProt P37231); test: qHTS assay to identify small molecule antagonists of the peroxisome proliferator-activated receptor gamma (PPARg) signaling pathway (AID 743191; calls by dose curve; note: series mostly up to about 63 µM; nearly all actives have a fitted effect of over 30% in size)
Outline: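 Beta-lactamase reporter under UAS control in HEK293H PPARg-bla cells; compound treatment 17 h at 37C. Read-out: fluorescence intensity after 1 h room-temperature incubation with LiveBLAzer B/G FRET substrate.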

Measured: Potency

CCCCOC(=O)c1ccccc1N
not listed: [8] | [9] | [10]
inactive: all other assays above

COc1ncc(F)c2nc(S(=O)(=O)Nc3c(F)cccc3F)nn12
not listed: [4] | [10]
inactive: all other assays above

[As]#[In]
inactive: [1] | [2] | [3] | [5] | [9] | [7]

CN1C(=S)CN=C(c2ccccc2)c2cc(Cl)ccc21
not listed: [4]
inactive: all other assays above

OC(c1ccccc1)(c1ccccc1)C1CCNCC1
not listed: [5] | [8] | [10]
inactive: all other assays above

CCCCP(CCCC)CCCC
not listed: [4] | [9] | [10]
inactive: all other assays above
